A selection: hits, their analogues and other compounds. The true share with any hit is near 4.6%.
TRHR agonist: qHTS for Small Molecule Agonists and Allosteric Enhancers of Human TRH Receptor: Primary Screen for Agonists; Thyrotropin-releasing hormone receptor (Homo sapiens), P34981; TRHR cells, calcium flux fluo-8, FDSS agonist mode; activation, % at 2 µM; 360,000 compounds, 0.18% hits; AID 493084, 2011; further: 0% is about no effect
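TRHR-expressing cells loaded with fluo-8 calcium dye; 23 nL library compound pin-transferred, kinetic FDSS fluorescence (Ex 480/Em 530) recorded about 180 s for agonist-induced calcium release, before a 10 nM TRH EC20 addition for potentiator mode.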
D1 antag: Antagonist of Human D 1 Dopamine Receptor: qHTS; 360,000 compounds, 3.2% hits; D(1A) dopamine receptor (Homo sapiens), P21728; HEK293 TREx D1 cells, calcium flux, dopamine EC80; active compounds read low; activity change, negative = inhibition, % at 10 µM; in the data active means activity change below about -30%; further: on the % scale 0 is the no-effect control and ±100 the full control effect
Target sequence (P21728 whole entry, looked up): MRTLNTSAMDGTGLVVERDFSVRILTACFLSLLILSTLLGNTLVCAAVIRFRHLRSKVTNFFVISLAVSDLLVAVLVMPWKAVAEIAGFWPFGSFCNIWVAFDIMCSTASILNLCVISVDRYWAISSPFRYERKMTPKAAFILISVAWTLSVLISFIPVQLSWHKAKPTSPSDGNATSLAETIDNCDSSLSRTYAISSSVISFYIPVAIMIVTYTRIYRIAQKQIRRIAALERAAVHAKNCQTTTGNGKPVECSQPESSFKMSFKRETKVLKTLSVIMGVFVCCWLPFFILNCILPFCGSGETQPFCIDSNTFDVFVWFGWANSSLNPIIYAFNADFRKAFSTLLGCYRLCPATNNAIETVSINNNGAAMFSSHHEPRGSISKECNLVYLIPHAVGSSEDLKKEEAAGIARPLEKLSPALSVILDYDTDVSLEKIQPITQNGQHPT
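HEK293 T-REx cells expressing inducible, force-coupled D1 receptor; no-wash Ca dye, 30–90 min RT. Cmpd → 180 s read at 1 Hz → EC80 DA → 180 s read.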
TRHR enhancer: qHTS for Small Molecule Agonists and Allosteric Enhancers of Human TRH Receptor: Primary Screen for Enhancers; TRHR cells, fluo-8 calcium fluorescence, EC20 TRH enhancement; enhancement, % at 2 µM; 360,000 compounds, 0.66% hits; AID 493056, 2011; in the data active means enhancement above about 30%; further: 0% is about no effect
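TRHR-expressing cells loaded with fluo-8 calcium dye were read kinetically (ex 480/em 530) during compound addition, then stimulated with an EC20 of TRH (10 nM final). Enhancement of the Gq-mediated intracellular calcium response was scored.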
D1 agonist: Allosteric Agonists of the Human D1 Dopamine Receptor: qHTS; HEK293 T-REx D1 cells, calcium flux, agonist mode; activation, % at 2 µM; 360,000 compounds, 1% hits; further: 0% is about no effect
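Tetracycline-induced HEK293 TREx D1 cells, force-coupled to calcium signalling, were dye-loaded with a no-wash calcium kit. Compound was pin-added after a 10 s baseline. Fluorescence was read kinetically at 1 cycle/s for 180 s, with calcium rises flagged as agonism.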
D1 potentiator: Potentiators of Human D1 Dopamine Receptor: qHTS. HEK293 TREx D1 cells, calcium flux, dopamine EC20 potentiation. D(1A) dopamine receptor (Homo sapiens), P21728. 360,000 compounds, 0.036% hits. potentiation, % at 10 µM; in the data active means potentiation above about 30%; further: 0% is about no effect
* hit, by the source's call; ! = not confirmed by another sample. Unless noted, no stated cut-off is given here; in the data, active means activation above about 30%; inactive means the rest.

SMILES | TRHR agonist | D1 antag | TRHR enhancer | D1 agonist | D1 potentiator
Cc1ccnc(NC(=O)c2ccc(COc3c(F)c(F)cc(F)c3F)o2)c1 | -1 | -1 | -4 | 9 | -11
CC1(C)Cc2cccc(C(=O)Nc3ccc(Cl)cc3)c2O1 | 0 | -34* | 7 | 4 | -4
CN(C)c1ccc(/C=N/NC(=S)NCc2ccccc2)cc1 | 0 | -83* | -4 | 1 | 0
Oc1c(C=Nc2cccc3cccnc23)sc2ccccc12 | 50* | -24 | 9 | 158* | 0
Cc1ccc(C)c2[nH]c(=O)c(CN(CC3CCCO3)C(=S)NCc3ccco3)cc12 (stereo unspecified) | 0 | -4 | 9 | 1 | -2
CCC1CCCCN1C(=O)Cn1c(=O)n(-c2ccc(Cl)c(Cl)c2)c(=O)c2c(C)c(C(=O)N(C)C)sc21 (stereo unspecified) | -1 | -34* | -3 | 0 | 0
CCc1c(C)nc2nc(SCc3ccccc3Cl)[nH]n2c1=O | 0 | -43* | 7 | 7 | -9
CCCCC(CC)CNC(=O)CCS(=O)(=O)c1cccc2nonc12 (stereo unspecified) | -1 | -56* | 2 | 3 | -2
O=C(c1cccc(F)c1)N1CCN(Cc2c[nH]c3ccccc23)CC1 | 1 | -55* | -2 | 1 | -5
O=C1CCC(C(=O)OC(C(=O)Nc2cc(Cl)cc(Cl)c2)c2ccccc2)=NN1 (stereo unspecified) | 0 | 42 | 11 | 4 | 2
COc1ccccc1NC(=O)Cn1c(=O)c(CNc2ccc(C)cc2)cc2cc3c(cc21)OCCO3 | 0 | -16 | 3 | 4 | 4
Cn1nc(C(=O)N2CCN(c3ccccc3F)CC2)c2c1-c1ccccc1SC2 | 0 | -35* | -22 | 4 | -3
Cc1ccc2oc(-c3cccc(NC(=O)Cc4ccc(Cl)cc4)c3)nc2c1 | -2 | -10 | -3 | -2 | -1
Cc1nc2ccccc2c(N)c1C(=O)/C=C/c1ccccc1 | 1 | -32* | -7 | 25 | -6
CCCc1cc(C(=O)Nc2cccc([N+](=O)[O-])c2)cs1 | 0 | -32* | -1 | 11 | -5
O=C(NC1CCCC1)c1cc(-c2ccccc2O)on1 | 0 | -2 | -23 | 0 | -5
O=C(CCN1C(=O)CSc2ccccc21)Nc1ccc(C(F)(F)F)cc1 | 0 | -31* | 1 | 6 | 4
CCSc1nnc(NC(=O)CC(C)C)s1 | -1 | 14 | 5 | 2 | -9
CCc1ccc(C2(C)SC(NC(C)=O)=NN2C(C)=O)cc1 (stereo unspecified) | -3 | 2 | 0 | 56* | 1
COC(=O)c1cc(S(=O)(=O)NCC2CCN(Cc3cccc(F)c3)CC2)cn1C | 0 | -39*! | -3 | 9 | -7
Cc1ccc(CNC(=S)Nc2ccc(C)c([N+](=O)[O-])c2)cc1 | 3 | -31* | -4 | 38* | -7
O=S(=O)(c1ccc(-c2ccccc2)cc1)N1CCCCC1 | 0 | -35* | 5 | 0 | -3
C/C(=N\NC(=O)COc1ccc([N+](=O)[O-])cc1)c1ccco1 | 0 | 6 | 5 | 0 | 4
CCc1noc(C)c1C(=O)Oc1ccc(N(C)S(=O)(=O)c2ccccc2)cc1 | 0 | 4 | 5 | 36* | 6
O=C(CSc1nncn1-c1cccnc1)Nc1ccccc1C(F)(F)F | 0 | -11 | 0 | 1 | 3
SMILES | TRHR agonist | D1 antag | TRHR enhancer | D1 agonist | D1 potentiator
CC(O)CN1CC(O)=C(c2nc3ccccc3s2)C1=N (stereo unspecified) | 0 | -17 | 1 | 4 | -3
CNc1oc(-c2ccco2)nc1C#N | 0 | 9 | 6 | 0 | -3
COc1cccc(NC(=O)Cn2c3ccc(F)cc3c3nc4n(c(=O)c32)CCCS4)c1 | 0 | 11 | -8 | 3 | -3
COc1ccc(CN(C(=O)c2nsc(Cl)c2Cl)C(C(=O)NC2CCCC2)c2ccc(C)cc2)cc1 (stereo unspecified) | 0 | -10 | 37* | 6 | -12
CN(Cc1ccccc1)C(=O)CN1C(=O)CSc2ccc(S(=O)(=O)N3CCOCC3)cc21 | -1 | -12 | 18 | -2 | 1
CCOC(=O)c1c(-c2cccs2)csc1NC(C)=O | 0 | 2 | -1 | 0 | -2
CCN(CC)CC#CCC1(O)c2ccccc2-c2ccccc21 | 1 | 17 | 4 | 4 | -5
NS(=O)(=O)c1ccc(CCNCc2cc(Cl)ccc2OCc2ccccc2)cc1 | 0 | -6 | -2 | 57* | -6
Cc1ccc2nc(/C(C#N)=C/c3ccc(-c4cccc(Cl)c4)o3)[nH]c2c1 | 59* | 1 | 4 | 277* | 1
COc1ccc(NC(=O)NCCCN2CCc3ccccc3C2)cc1 | 0 | 18 | -4 | 0 | -8
OC(c1cc(C(F)(F)F)nc2c(Cl)cc(Cl)cc12)C1CCCCN1 (stereo unspecified) | 5 | 26 | 20 | 32* | 14
O=C(NC1CCN(Cc2ccc(Cl)cc2Cl)CC1)c1ccccc1 | -1 | -76* | -3 | 28 | -28
O=S(=O)(Nc1cccc(CCc2ccccn2)c1)c1ccc2ccccc2c1 | 0 | 4 | 3 | 32* | -6
NS(=O)(=O)c1ccc(NC(=O)CSc2n[nH]c(=O)n2Cc2ccccc2)cc1 | 1 | 6 | -2 | 5 | 0
COc1cccc(-c2ccc3ncnc(NCc4cccnc4)c3c2)c1 | 0 | 9 | 9 | 3 | 3
CC1CCc2nc(NC(=O)c3ccc(N4C(=O)CCC4=O)cc3)sc2C1 (stereo unspecified) | 0 | 7 | 10 | 2 | 0
Cc1csc2nc(COC(=O)c3ccccc3NC(=O)c3cccc(Br)c3)cc(=O)n12 | 1 | -53* | 2 | 0 | 2
Cc1ccc(C)c(N2CCN(C(=O)c3cccn4c(=O)c5sccc5nc34)CC2)c1 | 1 | 7 | 1 | 19 | 0
N#Cc1cnn2ccc(-c3ccc4c(c3)CCC4)nc12 | -1 | -31* | -8 | 0 | -8
O=C(Cc1nnc(-c2cc3ccccc3[nH]2)o1)Nc1cc(C(F)(F)F)ccc1Cl | 0 | 5 | -4 | 1 | -4
Cc1ccc(OCC(=O)NNC(=S)NC(=O)C2CCCCC2)c(C)c1 | 4 | -7 | -3 | 47* | -2
O=C1NC2(NN1c1ccccc1)C1CC3CC(C1)CC2C3 (stereo unspecified) | 5 | 5 | -1 | 43* | 6
O=C(CN1CCC(NC(=O)c2cccc(F)c2)CC1)NCc1cccs1 | 0 | 6 | -3 | 1 | 1

Bioassay records deposited in PubChem by National Center for Advancing Translational Sciences (NCATS).
